Experimental findings from paper PMC7862700, “An all-to-all approach to the identification of sequence-specific readers for epigenetic DNA modifications on cytosine” are described below.

What all share (assay): DAPPL (digital affinity profiling via proximity ligation, sequencing); 10 mM Tris-HCl pH 7.5, 50 mM NaCl, 1 mM DTT, 4% glycerol, room temperature, 30 min; GST-TFs on glutathione beads, 16-mer random dsDNA library, 0.1% formaldehyde crosslink after washing; high values mean tight binding
One assay addresses T1, FLI1 (Homo sapiens, UniProt Q01543 1-452).
T1 sequence: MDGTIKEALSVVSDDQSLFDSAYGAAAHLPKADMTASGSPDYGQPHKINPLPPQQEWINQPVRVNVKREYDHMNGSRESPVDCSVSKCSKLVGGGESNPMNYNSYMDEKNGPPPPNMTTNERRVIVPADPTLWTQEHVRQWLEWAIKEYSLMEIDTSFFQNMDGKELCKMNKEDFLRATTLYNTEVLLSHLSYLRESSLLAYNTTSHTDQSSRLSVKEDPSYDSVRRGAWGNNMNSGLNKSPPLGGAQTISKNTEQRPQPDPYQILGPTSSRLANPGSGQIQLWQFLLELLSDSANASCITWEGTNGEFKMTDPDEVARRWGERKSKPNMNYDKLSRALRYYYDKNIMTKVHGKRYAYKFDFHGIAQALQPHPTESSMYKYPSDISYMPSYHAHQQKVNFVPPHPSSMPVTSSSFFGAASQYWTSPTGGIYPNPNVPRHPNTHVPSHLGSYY
The note with it: protein: recombinant; tags: N-terminal GST; dsDNA, one strand shown. The method in brief: (§1)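 Beads coated with glutathione captured GST-fused human transcription factors that had been expressed in yeast, and the factors were then given DNA barcodes and pooled with a tag-only sample. The pools were incubated with 200 nmole of a random double-stranded 16-mer DNA library in Tris/NaCl/DTT/glycerol buffer for 30 min at room temperature, washed, crosslinked with 0.1% formaldehyde and proximity-ligated with BsaI/T4 ligase at 37 °C for 1 h. PCR amplification and Illumina NextSeq500 sequencing came last. Binding signal is each hexamer's read frequency for a factor divided by its frequency for the tag-only sample.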

A further assay concerns the target T2, GABPA (Homo sapiens, UniProt Q06546 1-454).
T2 sequence: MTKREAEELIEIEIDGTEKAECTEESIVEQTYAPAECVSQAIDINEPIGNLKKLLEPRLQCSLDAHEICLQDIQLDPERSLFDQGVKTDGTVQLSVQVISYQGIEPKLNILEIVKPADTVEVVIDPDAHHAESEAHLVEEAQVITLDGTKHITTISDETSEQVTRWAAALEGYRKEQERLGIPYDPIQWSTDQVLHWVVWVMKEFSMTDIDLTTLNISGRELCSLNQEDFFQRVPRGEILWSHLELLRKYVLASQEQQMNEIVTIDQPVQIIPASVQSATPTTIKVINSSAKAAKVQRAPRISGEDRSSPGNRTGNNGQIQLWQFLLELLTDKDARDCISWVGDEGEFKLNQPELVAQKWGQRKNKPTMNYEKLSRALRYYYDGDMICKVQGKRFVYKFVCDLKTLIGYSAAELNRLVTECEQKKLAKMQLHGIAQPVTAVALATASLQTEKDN
Particulars: protein: recombinant; tags: N-terminal GST; dsDNA, one strand shown. Put shortly: as §1

A further assay deals with T3, ERG (Homo sapiens, UniProt P11308 1-479).
T3 sequence: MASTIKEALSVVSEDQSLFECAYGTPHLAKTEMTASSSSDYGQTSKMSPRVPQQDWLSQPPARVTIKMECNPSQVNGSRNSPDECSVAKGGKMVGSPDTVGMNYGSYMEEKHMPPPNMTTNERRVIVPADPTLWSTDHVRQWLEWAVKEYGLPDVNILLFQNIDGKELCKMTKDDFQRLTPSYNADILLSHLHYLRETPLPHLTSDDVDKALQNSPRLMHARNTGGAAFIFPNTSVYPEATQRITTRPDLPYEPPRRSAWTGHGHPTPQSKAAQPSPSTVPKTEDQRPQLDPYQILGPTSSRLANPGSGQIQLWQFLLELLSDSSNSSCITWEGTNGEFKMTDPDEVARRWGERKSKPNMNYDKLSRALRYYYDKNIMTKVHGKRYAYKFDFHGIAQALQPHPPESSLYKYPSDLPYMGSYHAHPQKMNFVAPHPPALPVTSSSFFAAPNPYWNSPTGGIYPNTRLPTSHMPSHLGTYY
The note with it: protein: recombinant; tags: N-terminal GST; dsDNA, one strand shown. The method in brief: as §1

Another assay has as its target ELF1 (Homo sapiens, UniProt P32519 1-619). The note with it: protein: recombinant; tags: N-terminal GST; dsDNA, one strand shown. The method in brief: as §1
A further assay deals with SPIB (Homo sapiens, UniProt Q01892 1-262). Particulars: protein: recombinant; tags: N-terminal GST; dsDNA, one strand shown. Put shortly: as §1
Chain of SPIB (Q01892 whole entry): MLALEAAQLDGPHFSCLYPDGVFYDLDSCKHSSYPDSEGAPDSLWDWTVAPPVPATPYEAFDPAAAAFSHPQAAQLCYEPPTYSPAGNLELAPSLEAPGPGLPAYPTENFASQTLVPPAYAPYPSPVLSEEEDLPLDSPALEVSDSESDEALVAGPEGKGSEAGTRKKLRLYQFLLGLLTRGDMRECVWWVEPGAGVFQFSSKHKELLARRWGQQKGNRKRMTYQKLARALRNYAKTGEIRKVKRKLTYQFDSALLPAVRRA
In the next assay the target is T4, ELK3 (Homo sapiens, UniProt P41970 1-407).
T4 sequence: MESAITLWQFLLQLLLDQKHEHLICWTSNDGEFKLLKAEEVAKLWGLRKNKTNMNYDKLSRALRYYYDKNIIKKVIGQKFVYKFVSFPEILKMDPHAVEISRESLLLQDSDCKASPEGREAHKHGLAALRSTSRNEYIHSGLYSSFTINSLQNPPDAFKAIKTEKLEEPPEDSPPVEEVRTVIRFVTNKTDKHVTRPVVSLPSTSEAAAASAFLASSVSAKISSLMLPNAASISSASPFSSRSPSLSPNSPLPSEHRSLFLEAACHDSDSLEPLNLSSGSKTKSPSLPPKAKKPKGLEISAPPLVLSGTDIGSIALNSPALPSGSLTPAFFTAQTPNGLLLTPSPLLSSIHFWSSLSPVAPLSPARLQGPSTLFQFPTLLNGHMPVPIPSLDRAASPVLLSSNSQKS
Particulars: protein: recombinant; tags: N-terminal GST; dsDNA, one strand shown. The method in brief:
as §1

For a further assay, the target named is ETV5 (Homo sapiens, UniProt P41161 1-510). Particulars: protein: recombinant; tags: N-terminal GST; dsDNA, one strand shown. The method in brief: as §1
Chain of ETV5 (P41161 whole entry): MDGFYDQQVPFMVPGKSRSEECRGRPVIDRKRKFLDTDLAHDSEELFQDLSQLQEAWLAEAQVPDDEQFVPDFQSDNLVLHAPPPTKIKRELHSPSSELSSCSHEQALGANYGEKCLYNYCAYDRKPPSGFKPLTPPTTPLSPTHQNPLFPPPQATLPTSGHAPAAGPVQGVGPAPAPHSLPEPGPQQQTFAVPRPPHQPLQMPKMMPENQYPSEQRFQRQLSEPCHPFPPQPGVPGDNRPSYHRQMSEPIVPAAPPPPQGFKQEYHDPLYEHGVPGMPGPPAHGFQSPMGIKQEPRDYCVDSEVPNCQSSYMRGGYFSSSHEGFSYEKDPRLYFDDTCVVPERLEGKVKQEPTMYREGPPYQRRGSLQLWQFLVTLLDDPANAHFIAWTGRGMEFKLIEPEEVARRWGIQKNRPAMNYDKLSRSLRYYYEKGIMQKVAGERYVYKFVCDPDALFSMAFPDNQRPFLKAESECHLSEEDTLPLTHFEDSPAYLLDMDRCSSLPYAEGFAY
The target in another assay is HSF1 (Homo sapiens, UniProt Q00613 1-529). Particulars: protein: recombinant; tags: N-terminal GST; chain copies: 3; dsDNA, one strand shown. The method in brief: as §1
Chain of HSF1 (Q00613 whole entry): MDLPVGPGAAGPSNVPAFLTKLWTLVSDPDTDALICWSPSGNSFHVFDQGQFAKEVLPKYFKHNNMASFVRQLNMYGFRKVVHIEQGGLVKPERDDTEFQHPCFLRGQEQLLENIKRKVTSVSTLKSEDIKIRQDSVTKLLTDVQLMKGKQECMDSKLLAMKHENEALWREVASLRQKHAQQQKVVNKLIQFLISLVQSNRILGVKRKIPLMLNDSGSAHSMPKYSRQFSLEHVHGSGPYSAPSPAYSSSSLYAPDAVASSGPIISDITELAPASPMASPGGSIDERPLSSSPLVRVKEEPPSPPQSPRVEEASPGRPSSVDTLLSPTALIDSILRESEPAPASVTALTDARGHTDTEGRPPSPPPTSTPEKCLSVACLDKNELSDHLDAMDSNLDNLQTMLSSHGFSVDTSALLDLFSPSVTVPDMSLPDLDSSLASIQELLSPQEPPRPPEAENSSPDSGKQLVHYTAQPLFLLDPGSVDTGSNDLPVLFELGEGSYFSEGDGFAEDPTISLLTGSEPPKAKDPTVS
Another assay concerns the target T5, SPIC (Homo sapiens, UniProt Q8N5J4 1-248).
T5 sequence: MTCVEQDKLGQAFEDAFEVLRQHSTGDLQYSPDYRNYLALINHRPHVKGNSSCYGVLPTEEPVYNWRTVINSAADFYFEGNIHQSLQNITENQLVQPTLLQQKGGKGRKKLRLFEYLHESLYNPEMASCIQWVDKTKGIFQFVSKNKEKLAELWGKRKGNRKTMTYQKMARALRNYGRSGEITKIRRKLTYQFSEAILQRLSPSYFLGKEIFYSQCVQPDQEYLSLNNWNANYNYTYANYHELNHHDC
Particulars: protein: recombinant; tags: N-terminal GST; dsDNA, one strand shown. Put shortly:
as §1

A further assay has as its target ELF4 (Homo sapiens, UniProt Q99607 1-663). The note with it: protein: recombinant; tags: N-terminal GST; dsDNA, one strand shown. The method in brief: as §1
The target in the next assay is T6, ETV2 (Homo sapiens, UniProt O00321 1-342).
T6 sequence: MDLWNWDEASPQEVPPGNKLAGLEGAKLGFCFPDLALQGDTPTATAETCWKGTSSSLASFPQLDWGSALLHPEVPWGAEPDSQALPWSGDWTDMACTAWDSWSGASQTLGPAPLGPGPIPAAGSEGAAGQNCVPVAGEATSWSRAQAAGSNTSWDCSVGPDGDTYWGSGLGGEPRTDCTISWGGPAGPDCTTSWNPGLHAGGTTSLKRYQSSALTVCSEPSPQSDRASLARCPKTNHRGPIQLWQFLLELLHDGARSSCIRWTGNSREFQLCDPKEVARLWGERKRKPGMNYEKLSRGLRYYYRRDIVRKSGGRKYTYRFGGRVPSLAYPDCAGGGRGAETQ
The note with it: protein: recombinant; tags: N-terminal GST; dsDNA, one strand shown. Put shortly: as §1

The next assay addresses T7, ELF3 (Homo sapiens, UniProt P78545 1-371).
T7 sequence: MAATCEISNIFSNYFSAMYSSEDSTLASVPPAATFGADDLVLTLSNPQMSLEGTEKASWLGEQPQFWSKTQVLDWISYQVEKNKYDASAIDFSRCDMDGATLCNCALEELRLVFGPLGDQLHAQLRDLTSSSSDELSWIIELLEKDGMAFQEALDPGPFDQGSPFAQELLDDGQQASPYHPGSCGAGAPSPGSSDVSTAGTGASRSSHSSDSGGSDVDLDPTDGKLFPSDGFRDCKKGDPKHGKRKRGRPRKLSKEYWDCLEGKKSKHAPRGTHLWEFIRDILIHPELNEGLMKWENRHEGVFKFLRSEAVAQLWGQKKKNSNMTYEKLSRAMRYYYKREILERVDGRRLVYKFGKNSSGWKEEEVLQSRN
The note with it: protein: recombinant; tags: N-terminal GST; dsDNA, one strand shown. The method in brief: as §1

In a further assay the target is CRX (Homo sapiens, UniProt O43186 1-299). Particulars: protein: recombinant; tags: N-terminal GST; dsDNA, one strand shown. The method in brief:
as §1

The next assay has as its target T8, ELK1 (Homo sapiens, UniProt P19419 1-428).
T8 sequence: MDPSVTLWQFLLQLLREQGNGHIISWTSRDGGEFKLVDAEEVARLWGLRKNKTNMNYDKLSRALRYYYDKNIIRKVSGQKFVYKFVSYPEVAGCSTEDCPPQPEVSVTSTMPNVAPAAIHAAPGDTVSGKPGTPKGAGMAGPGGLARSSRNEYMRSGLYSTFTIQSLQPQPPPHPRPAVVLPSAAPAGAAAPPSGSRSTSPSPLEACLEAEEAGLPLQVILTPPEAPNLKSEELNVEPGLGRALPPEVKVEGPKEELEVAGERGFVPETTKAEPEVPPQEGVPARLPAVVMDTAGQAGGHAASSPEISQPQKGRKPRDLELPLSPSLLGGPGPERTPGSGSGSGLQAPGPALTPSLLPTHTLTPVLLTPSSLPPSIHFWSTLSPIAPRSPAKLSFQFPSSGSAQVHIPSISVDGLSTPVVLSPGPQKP
The note with it: protein: recombinant; tags: N-terminal GST; dsDNA, one strand shown. Put shortly: as §1

The next assay deals with T9, EHF (Homo sapiens, UniProt Q9NZC4 1-300).
T9 sequence: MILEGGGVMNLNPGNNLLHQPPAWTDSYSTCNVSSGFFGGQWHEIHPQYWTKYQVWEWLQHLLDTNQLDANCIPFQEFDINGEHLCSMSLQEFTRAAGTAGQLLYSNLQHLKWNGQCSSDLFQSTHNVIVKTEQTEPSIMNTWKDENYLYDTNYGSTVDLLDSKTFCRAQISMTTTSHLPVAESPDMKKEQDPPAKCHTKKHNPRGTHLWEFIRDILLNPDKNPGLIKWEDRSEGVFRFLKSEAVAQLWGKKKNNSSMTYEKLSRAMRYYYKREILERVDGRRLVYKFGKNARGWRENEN
Particulars: protein: recombinant; tags: N-terminal GST; dsDNA, one strand shown. Put shortly:
as §1

A further assay concerns the target SPI1 (Homo sapiens, UniProt P17947 1-270). The note with it: protein: recombinant; tags: N-terminal GST; dsDNA, one strand shown. The method in brief:
as §1

A further assay deals with T10, FEV (Homo sapiens, UniProt Q99581 1-238).
T10 sequence: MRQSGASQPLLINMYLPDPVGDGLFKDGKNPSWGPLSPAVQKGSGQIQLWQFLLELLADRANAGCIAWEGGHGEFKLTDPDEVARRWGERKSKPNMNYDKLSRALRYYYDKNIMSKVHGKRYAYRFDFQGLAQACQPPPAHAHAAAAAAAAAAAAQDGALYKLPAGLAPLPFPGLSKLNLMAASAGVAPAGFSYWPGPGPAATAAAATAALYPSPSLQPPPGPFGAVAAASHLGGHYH
The note with it: protein: recombinant; tags: N-terminal GST; dsDNA, one strand shown. The method in brief:
as §1

The target in the next assay is ETV1 (Homo sapiens, UniProt P50549 1-477). The note with it: protein: recombinant; tags: N-terminal GST; dsDNA, one strand shown. The method in brief:
as §1

Chain of CRX (O43186 whole entry): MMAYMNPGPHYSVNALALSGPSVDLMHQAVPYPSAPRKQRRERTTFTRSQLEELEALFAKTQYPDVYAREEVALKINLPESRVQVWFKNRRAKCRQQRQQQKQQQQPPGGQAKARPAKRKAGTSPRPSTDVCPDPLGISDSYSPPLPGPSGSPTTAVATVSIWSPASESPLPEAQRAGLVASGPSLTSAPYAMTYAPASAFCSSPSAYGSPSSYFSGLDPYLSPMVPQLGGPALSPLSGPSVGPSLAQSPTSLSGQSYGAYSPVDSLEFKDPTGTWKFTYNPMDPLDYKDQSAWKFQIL
Chain of ELF1 (P32519 whole entry): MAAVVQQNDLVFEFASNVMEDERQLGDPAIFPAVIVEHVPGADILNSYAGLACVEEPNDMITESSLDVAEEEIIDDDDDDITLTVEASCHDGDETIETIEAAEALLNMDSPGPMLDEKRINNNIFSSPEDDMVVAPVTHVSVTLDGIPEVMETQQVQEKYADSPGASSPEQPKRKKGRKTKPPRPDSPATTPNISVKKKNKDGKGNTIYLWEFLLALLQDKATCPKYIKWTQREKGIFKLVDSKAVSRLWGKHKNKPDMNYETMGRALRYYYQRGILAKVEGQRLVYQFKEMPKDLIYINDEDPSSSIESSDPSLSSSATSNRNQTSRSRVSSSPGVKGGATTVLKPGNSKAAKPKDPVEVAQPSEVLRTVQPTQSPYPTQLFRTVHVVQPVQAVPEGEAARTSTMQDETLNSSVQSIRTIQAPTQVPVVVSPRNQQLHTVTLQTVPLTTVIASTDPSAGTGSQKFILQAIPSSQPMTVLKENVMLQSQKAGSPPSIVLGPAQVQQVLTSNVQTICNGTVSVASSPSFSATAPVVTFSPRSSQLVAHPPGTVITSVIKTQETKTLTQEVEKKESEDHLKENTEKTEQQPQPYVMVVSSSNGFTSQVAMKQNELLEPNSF
Chain of ELF4 (Q99607 whole entry): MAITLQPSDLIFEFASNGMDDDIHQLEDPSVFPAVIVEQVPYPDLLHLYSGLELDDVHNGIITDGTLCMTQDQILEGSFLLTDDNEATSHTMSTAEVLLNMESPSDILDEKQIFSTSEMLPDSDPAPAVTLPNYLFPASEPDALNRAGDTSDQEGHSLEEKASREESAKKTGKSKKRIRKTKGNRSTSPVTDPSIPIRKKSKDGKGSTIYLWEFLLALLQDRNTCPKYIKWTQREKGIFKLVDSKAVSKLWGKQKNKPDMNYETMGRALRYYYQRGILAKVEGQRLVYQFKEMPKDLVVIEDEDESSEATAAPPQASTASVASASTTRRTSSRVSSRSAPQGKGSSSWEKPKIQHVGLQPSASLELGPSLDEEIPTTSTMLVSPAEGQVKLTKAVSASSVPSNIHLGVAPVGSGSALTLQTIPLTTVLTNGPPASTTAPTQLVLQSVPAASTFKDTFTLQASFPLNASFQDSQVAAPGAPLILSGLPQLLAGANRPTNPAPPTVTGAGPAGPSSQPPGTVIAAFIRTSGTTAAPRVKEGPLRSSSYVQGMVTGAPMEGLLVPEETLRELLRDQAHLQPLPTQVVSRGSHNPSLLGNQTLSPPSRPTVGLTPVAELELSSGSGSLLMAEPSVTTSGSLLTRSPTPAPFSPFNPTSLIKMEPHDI
Chain of ETV1 (P50549 whole entry): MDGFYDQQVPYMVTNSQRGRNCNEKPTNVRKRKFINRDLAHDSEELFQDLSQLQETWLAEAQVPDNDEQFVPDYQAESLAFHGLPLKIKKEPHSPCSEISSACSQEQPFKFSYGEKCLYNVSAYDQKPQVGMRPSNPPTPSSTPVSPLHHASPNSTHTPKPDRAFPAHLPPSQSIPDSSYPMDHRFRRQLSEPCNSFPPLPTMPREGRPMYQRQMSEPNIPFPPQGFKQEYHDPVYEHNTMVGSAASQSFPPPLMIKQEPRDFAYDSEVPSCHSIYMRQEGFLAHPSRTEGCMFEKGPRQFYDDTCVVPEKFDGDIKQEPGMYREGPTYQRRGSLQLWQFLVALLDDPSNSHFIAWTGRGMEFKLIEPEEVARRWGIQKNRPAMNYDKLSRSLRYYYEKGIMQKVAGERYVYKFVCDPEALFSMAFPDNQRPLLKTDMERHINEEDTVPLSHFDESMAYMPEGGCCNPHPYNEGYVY

On to TCTAGG, for which the binding signal with FLI1 is 1.12 fold enrichment (6-mer frequency, TF over GST control); with GABPA, 1.1 fold enrichment (6-mer frequency, TF over GST control); with ERG, 1.02 fold enrichment (6-mer frequency, TF over GST control); with ELF1 it was 1.05 fold enrichment (6-mer frequency, TF over GST control); with SPIB it was 1.11 fold enrichment (6-mer frequency, TF over GST control); with ELK3 it was 1.07 fold enrichment (6-mer frequency, TF over GST control). The binding signal is 1.05 fold enrichment (6-mer frequency, TF over GST control) with ETV5; 1.7 fold enrichment (6-mer frequency, TF over GST control) in the assay with HSF1; 1.24 fold enrichment (6-mer frequency, TF over GST control) with SPIC; 1.13 fold enrichment (6-mer frequency, TF over GST control) with ELF4; 1.11 fold enrichment (6-mer frequency, TF over GST control) with ETV2; 1.07 fold enrichment (6-mer frequency, TF over GST control) with ELF3. Moreover, the binding signal with CRX was 1.27 fold enrichment (6-mer frequency, TF over GST control).
For the sequence CGAGCT, the binding signal with FLI1 is 1.02 fold enrichment (6-mer frequency, TF over GST control); in the assay with ELK1, 1.02 fold enrichment (6-mer frequency, TF over GST control); with GABPA, 1.09 fold enrichment (6-mer frequency, TF over GST control); in the assay with ERG, 1.04 fold enrichment (6-mer frequency, TF over GST control); with ELF1 it was 1.06 fold enrichment (6-mer frequency, TF over GST control); with EHF it was 1.13 fold enrichment (6-mer frequency, TF over GST control). The binding signal is 1.03 fold enrichment (6-mer frequency, TF over GST control) in the assay with SPI1; 1.04 fold enrichment (6-mer frequency, TF over GST control) with SPIB; 1.06 fold enrichment (6-mer frequency, TF over GST control) in the assay with ELK3; 1.03 fold enrichment (6-mer frequency, TF over GST control) with FEV; 1.01 fold enrichment (6-mer frequency, TF over GST control) in the assay with ETV5; 1.24 fold enrichment (6-mer frequency, TF over GST control) with HSF1. The binding signal with SPIC is 1.25 fold enrichment (6-mer frequency, TF over GST control); in the assay with ELF4, 1.07 fold enrichment (6-mer frequency, TF over GST control); with ETV2 it was 1.05 fold enrichment (6-mer frequency, TF over GST control); with CRX it was 1.04 fold enrichment (6-mer frequency, TF over GST control); with ETV1, 1.15 fold enrichment (6-mer frequency, TF over GST control).
